# Data reported in article PMC7862700, “An all-to-all approach to the identification of sequence-specific readers for epigenetic DNA modifications on cytosine”.
# Key:
# Test in all cases: DAPPL (digital affinity profiling via proximity ligation, sequencing); 10 mM Tris-HCl pH 7.5, 50 mM NaCl, 1 mM DTT, 4% glycerol, room temperature, 30 min; GST-TFs on glutathione beads, 16-mer random dsDNA library, 0.1% formaldehyde crosslink after washing; high values mean tight binding
# [1] = target: T1, FLI1 (Homo sapiens, UniProt Q01543 1-452); conditions: protein: recombinant; tags: N-terminal GST; dsDNA, one strand shown
# T1 sequence: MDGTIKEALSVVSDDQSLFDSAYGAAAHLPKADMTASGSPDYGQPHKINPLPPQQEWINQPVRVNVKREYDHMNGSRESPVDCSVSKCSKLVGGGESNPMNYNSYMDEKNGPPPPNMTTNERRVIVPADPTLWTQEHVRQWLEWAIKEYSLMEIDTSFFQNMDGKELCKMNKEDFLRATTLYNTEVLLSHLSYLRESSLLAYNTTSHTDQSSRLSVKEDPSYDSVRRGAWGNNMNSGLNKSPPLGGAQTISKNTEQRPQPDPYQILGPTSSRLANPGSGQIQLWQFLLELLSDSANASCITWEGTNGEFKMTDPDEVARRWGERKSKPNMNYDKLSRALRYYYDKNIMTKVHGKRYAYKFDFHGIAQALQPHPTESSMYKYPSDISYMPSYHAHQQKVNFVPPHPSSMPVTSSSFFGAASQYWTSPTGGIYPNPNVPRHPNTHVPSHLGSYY
# How it was run: (§1)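 After expression in yeast as GST fusions, human transcription factors were bound to glutathione beads, DNA-barcoded and mixed with a tag-only sample. The pools were incubated with 200 nmole of a 16-mer random double-stranded DNA library in Tris/NaCl/DTT/glycerol buffer (30 min, room temperature), washed and crosslinked with 0.1% formaldehyde. Proximity ligation with BsaI/T4 ligase ran for 1 h at 37 °C, before PCR amplification and sequencing on an Illumina NextSeq500. Binding signal is a hexamer's read frequency for a factor divided by its frequency for the tag-only sample.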
# [2] = target: T2, ELK1 (Homo sapiens, UniProt P19419 1-428); conditions: protein: recombinant; tags: N-terminal GST; dsDNA, one strand shown
# T2 sequence: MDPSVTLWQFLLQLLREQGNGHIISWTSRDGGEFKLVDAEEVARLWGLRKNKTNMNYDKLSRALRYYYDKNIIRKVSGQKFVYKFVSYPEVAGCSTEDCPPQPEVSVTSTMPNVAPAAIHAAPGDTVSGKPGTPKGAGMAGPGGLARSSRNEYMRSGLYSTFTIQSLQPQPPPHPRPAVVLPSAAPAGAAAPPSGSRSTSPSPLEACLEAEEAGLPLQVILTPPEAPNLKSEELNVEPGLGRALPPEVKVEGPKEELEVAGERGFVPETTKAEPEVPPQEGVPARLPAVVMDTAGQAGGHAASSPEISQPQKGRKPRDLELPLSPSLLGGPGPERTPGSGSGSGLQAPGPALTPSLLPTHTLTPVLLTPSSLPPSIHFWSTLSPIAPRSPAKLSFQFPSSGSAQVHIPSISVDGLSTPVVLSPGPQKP
# How it was run: as §1
# [3] = target: T3, GABPA (Homo sapiens, UniProt Q06546 1-454); conditions: protein: recombinant; tags: N-terminal GST; dsDNA, one strand shown
# T3 sequence: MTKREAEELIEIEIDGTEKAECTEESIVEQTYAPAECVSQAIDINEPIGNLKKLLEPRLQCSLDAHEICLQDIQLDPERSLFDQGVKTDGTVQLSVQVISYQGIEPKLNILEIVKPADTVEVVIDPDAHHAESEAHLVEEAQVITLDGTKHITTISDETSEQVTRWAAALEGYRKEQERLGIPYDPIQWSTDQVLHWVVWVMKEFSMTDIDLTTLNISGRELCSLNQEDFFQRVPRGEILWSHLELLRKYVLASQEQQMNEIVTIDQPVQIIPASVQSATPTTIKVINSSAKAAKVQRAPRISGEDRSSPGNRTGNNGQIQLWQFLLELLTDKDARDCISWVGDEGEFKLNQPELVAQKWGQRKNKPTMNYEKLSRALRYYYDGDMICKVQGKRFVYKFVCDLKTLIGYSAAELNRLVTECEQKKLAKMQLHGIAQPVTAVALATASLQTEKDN
# How it was run: as §1
# [4] = target: T4, ERG (Homo sapiens, UniProt P11308 1-479); conditions: protein: recombinant; tags: N-terminal GST; dsDNA, one strand shown
# T4 sequence: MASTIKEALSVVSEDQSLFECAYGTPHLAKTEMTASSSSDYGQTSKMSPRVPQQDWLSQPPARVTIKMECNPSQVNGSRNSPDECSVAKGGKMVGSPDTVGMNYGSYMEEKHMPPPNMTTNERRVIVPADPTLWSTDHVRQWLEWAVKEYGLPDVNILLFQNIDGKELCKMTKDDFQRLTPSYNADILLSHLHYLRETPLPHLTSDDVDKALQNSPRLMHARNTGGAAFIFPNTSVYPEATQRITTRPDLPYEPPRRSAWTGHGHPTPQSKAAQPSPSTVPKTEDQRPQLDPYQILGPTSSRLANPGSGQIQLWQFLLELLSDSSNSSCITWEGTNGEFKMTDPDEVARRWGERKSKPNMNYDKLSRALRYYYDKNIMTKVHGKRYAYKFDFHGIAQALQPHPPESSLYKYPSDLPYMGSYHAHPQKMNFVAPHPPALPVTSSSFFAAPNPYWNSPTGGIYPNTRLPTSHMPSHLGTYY
# How it was run: as §1
# [5] = target: ELF1 (Homo sapiens, UniProt P32519 1-619); conditions: protein: recombinant; tags: N-terminal GST; dsDNA, one strand shown
# Chain of ELF1 (P32519 whole entry): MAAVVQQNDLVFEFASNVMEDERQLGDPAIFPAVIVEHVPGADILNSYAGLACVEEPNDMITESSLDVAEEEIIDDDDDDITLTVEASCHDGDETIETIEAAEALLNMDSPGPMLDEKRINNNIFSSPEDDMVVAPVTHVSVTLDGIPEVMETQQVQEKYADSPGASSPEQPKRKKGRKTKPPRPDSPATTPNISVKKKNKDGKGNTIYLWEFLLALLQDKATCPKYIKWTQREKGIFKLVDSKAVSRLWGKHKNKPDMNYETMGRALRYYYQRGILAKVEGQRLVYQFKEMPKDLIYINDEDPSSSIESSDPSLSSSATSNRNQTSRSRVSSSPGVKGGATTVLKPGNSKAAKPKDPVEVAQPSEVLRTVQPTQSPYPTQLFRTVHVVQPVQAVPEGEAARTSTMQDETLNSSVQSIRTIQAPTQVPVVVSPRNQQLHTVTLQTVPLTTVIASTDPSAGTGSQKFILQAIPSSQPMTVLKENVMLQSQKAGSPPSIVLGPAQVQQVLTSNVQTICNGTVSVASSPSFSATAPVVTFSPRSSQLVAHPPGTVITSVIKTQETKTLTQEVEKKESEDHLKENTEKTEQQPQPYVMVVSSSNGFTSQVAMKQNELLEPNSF
# How it was run: as §1
# [6] = target: T5, EHF (Homo sapiens, UniProt Q9NZC4 1-300); conditions: protein: recombinant; tags: N-terminal GST; dsDNA, one strand shown
# T5 sequence: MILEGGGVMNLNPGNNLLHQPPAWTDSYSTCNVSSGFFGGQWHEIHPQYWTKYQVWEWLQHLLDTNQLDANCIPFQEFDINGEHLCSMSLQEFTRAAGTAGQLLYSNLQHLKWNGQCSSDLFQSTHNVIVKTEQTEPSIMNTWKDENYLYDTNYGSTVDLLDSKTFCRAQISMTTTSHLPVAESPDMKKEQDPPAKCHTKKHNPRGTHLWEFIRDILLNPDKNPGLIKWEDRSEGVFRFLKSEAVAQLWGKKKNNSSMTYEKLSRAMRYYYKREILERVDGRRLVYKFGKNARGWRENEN
# How it was run: as §1
# [7] = target: SPI1 (Homo sapiens, UniProt P17947 1-270); conditions: protein: recombinant; tags: N-terminal GST; dsDNA, one strand shown
# How it was run: as §1
# [8] = target: SPIB (Homo sapiens, UniProt Q01892 1-262); conditions: protein: recombinant; tags: N-terminal GST; dsDNA, one strand shown
# Chain of SPIB (Q01892 whole entry): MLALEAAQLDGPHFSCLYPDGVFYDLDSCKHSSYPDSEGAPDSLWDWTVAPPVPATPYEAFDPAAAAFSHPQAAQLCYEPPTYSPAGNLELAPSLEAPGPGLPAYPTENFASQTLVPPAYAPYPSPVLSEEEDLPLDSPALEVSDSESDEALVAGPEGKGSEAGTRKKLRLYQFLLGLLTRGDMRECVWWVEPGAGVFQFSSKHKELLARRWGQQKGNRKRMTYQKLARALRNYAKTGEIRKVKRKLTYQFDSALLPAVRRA
# How it was run: as §1
# [9] = target: T6, ELK3 (Homo sapiens, UniProt P41970 1-407); conditions: protein: recombinant; tags: N-terminal GST; dsDNA, one strand shown
# T6 sequence: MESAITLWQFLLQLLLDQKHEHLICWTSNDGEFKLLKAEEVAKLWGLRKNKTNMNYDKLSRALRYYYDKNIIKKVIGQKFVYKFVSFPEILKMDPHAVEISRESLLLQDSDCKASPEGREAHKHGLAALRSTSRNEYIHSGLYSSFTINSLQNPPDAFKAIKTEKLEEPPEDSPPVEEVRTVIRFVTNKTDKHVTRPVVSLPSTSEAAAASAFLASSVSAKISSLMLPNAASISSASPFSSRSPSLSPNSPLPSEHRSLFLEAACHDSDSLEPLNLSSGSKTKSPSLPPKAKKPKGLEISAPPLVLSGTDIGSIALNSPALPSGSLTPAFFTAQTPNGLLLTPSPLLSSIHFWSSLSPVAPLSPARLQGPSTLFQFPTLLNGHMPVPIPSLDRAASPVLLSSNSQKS
# How it was run: as §1
# [10] = target: T7, FEV (Homo sapiens, UniProt Q99581 1-238); conditions: protein: recombinant; tags: N-terminal GST; dsDNA, one strand shown
# T7 sequence: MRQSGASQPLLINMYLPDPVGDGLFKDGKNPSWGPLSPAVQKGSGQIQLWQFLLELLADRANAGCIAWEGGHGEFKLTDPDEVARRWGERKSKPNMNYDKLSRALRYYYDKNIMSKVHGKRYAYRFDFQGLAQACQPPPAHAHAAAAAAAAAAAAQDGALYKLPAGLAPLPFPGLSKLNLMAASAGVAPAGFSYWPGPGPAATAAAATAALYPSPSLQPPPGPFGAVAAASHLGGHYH
# How it was run: as §1
# [11] = target: ETV5 (Homo sapiens, UniProt P41161 1-510); conditions: protein: recombinant; tags: N-terminal GST; dsDNA, one strand shown
# Chain of ETV5 (P41161 whole entry): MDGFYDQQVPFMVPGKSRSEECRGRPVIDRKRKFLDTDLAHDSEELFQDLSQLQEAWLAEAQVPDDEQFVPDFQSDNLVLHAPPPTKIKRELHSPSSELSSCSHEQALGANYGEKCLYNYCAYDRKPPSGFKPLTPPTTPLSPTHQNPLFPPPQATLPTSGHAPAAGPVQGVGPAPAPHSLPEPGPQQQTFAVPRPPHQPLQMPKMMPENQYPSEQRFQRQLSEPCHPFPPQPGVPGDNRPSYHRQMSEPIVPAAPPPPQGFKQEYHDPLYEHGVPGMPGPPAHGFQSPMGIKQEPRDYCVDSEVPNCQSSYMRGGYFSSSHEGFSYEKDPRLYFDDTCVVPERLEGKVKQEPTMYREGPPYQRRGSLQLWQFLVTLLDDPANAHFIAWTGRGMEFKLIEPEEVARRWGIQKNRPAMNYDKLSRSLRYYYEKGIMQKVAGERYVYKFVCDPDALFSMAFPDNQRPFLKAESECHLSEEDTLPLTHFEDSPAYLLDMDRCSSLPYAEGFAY
# How it was run: as §1
# [12] = target: HSF1 (Homo sapiens, UniProt Q00613 1-529); conditions: protein: recombinant; tags: N-terminal GST; chain copies: 3; dsDNA, one strand shown
# Chain of HSF1 (Q00613 whole entry): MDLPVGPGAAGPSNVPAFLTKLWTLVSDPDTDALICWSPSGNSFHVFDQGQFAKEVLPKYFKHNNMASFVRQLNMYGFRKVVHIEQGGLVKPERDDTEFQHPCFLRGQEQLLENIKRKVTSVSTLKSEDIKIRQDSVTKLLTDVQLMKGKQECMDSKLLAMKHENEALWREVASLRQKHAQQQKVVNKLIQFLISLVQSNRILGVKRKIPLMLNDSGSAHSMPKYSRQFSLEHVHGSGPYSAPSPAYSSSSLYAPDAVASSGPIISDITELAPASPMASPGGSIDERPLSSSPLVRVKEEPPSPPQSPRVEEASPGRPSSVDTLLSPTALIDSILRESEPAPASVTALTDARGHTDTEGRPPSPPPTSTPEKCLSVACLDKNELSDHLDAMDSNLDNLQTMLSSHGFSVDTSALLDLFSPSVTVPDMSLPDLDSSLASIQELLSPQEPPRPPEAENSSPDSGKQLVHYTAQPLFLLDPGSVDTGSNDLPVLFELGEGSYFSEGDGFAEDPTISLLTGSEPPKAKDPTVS
# How it was run: as §1
# [13] = target: T8, SPIC (Homo sapiens, UniProt Q8N5J4 1-248); conditions: protein: recombinant; tags: N-terminal GST; dsDNA, one strand shown
# T8 sequence: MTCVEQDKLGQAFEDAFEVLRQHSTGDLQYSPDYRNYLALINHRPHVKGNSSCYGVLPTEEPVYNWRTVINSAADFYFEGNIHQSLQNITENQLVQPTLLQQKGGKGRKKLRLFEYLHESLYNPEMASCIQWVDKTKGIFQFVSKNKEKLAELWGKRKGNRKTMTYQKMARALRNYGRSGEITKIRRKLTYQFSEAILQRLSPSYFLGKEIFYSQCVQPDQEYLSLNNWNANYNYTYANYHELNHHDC
# How it was run: as §1
# [14] = target: ELF4 (Homo sapiens, UniProt Q99607 1-663); conditions: protein: recombinant; tags: N-terminal GST; dsDNA, one strand shown
# Chain of ELF4 (Q99607 whole entry): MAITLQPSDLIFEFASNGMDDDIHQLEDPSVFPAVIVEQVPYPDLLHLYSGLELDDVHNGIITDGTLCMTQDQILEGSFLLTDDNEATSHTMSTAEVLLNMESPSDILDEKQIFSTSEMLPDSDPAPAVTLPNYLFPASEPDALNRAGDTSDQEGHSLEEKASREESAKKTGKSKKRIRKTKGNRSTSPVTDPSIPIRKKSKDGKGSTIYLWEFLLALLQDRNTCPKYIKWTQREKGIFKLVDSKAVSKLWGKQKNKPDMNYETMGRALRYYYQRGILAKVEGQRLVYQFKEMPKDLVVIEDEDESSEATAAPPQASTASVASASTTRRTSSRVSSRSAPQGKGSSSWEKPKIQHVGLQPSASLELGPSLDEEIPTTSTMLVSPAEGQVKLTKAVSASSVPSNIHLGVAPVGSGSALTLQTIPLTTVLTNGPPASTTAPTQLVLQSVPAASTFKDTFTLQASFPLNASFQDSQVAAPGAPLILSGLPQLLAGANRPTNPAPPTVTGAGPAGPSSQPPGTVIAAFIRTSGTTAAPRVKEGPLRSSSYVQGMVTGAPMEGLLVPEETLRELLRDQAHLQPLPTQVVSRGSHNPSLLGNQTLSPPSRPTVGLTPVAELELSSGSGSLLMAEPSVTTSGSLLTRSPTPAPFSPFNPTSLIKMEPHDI
# How it was run: as §1
# [15] = target: T9, ELK4 (Homo sapiens, UniProt P28324-2 1-405); conditions: protein: recombinant; tags: N-terminal GST; dsDNA, one strand shown
# T9 sequence: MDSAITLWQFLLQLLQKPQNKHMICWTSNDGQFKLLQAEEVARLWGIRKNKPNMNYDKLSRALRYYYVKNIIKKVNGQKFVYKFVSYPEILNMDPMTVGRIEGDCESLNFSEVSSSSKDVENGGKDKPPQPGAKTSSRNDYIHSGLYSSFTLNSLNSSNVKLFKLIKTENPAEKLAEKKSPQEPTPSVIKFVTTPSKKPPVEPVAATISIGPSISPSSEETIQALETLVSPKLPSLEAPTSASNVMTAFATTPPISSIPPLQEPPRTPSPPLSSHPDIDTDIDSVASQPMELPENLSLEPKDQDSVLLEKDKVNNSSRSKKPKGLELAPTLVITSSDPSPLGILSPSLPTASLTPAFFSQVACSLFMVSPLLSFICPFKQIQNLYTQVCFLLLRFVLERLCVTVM
# How it was run: as §1
# [16] = target: T10, ETV2 (Homo sapiens, UniProt O00321 1-342); conditions: protein: recombinant; tags: N-terminal GST; dsDNA, one strand shown
# T10 sequence: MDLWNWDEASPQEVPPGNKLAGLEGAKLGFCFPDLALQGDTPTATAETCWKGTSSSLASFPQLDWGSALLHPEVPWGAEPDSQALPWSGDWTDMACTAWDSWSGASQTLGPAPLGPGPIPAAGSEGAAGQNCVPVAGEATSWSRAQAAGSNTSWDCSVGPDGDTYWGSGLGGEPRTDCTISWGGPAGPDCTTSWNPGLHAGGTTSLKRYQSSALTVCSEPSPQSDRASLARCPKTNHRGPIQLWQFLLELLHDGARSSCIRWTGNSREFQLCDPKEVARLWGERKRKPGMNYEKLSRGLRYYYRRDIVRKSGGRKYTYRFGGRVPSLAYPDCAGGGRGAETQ
# How it was run: as §1
# [17] = target: T11, ELF3 (Homo sapiens, UniProt P78545 1-371); conditions: protein: recombinant; tags: N-terminal GST; dsDNA, one strand shown
# T11 sequence: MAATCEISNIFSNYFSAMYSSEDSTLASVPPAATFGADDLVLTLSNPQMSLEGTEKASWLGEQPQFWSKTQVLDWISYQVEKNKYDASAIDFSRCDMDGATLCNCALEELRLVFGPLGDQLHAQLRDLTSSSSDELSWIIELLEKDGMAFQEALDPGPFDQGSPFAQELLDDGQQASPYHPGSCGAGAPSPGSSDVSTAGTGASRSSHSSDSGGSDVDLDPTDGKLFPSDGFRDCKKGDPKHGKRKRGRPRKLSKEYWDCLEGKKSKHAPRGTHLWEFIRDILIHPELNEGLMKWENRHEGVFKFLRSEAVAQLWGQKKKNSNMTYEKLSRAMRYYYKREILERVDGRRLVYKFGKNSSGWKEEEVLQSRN
# How it was run: as §1
# [18] = target: CRX (Homo sapiens, UniProt O43186 1-299); conditions: protein: recombinant; tags: N-terminal GST; dsDNA, one strand shown
# Chain of CRX (O43186 whole entry): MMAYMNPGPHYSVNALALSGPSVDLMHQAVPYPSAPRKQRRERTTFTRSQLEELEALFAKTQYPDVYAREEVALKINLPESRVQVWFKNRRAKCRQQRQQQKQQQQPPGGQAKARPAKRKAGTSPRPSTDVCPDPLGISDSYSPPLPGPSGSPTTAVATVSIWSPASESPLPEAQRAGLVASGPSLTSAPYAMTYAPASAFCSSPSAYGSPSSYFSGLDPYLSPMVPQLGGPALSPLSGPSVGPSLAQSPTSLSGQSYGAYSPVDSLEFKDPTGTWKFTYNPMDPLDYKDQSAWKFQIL
# How it was run: as §1
# [19] = target: ETV1 (Homo sapiens, UniProt P50549 1-477); conditions: protein: recombinant; tags: N-terminal GST; dsDNA, one strand shown
# Chain of ETV1 (P50549 whole entry): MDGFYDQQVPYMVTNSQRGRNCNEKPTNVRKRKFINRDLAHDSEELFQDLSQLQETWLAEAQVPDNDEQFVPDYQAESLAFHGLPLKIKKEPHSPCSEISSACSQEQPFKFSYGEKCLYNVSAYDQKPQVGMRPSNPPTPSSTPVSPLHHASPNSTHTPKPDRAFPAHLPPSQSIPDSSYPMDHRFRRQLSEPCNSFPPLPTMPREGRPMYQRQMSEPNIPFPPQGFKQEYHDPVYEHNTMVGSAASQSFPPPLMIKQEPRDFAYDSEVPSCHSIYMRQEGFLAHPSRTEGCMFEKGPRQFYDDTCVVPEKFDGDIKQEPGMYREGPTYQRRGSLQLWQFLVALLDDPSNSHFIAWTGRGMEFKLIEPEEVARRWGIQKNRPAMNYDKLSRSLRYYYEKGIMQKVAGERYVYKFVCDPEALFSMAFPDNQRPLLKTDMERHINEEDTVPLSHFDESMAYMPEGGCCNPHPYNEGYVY
# How it was run: as §1
sequence,measurement,setting,value
ATAAAC,binding signal,[1],"1.22 fold enrichment (6-mer frequency, TF over GST control)"
same,binding signal,[2],"1.16 fold enrichment (6-mer frequency, TF over GST control)"
same,binding signal,[3],"1.11 fold enrichment (6-mer frequency, TF over GST control)"
same,binding signal,[4],"1.11 fold enrichment (6-mer frequency, TF over GST control)"
same,binding signal,[5],"1.14 fold enrichment (6-mer frequency, TF over GST control)"
same,binding signal,[6],"1.07 fold enrichment (6-mer frequency, TF over GST control)"
same,binding signal,[7],"1.14 fold enrichment (6-mer frequency, TF over GST control)"
same,binding signal,[8],"1.19 fold enrichment (6-mer frequency, TF over GST control)"
same,binding signal,[9],"1.14 fold enrichment (6-mer frequency, TF over GST control)"
same,binding signal,[10],"1.13 fold enrichment (6-mer frequency, TF over GST control)"
same,binding signal,[11],"1.19 fold enrichment (6-mer frequency, TF over GST control)"
same,binding signal,[12],"1.27 fold enrichment (6-mer frequency, TF over GST control)"
same,binding signal,[13],"1.2 fold enrichment (6-mer frequency, TF over GST control)"
same,binding signal,[14],"1.16 fold enrichment (6-mer frequency, TF over GST control)"
same,binding signal,[15],"1.13 fold enrichment (6-mer frequency, TF over GST control)"
same,binding signal,[16],"1.19 fold enrichment (6-mer frequency, TF over GST control)"
same,binding signal,[17],"1.13 fold enrichment (6-mer frequency, TF over GST control)"
same,binding signal,[18],"1.5 fold enrichment (6-mer frequency, TF over GST control)"
same,binding signal,[19],"1.11 fold enrichment (6-mer frequency, TF over GST control)"
